Screening data: PubChem BioAssay, National Center for Advancing Translational Sciences (NCATS)
KinaseGlo FLuc = Kinase-Glo luciferase inhibition (counter-screen). Potency, µM (highest dose often 38.3 µM), usual class: inhibitors. Kinase-Glo luciferase, ATP luminescence, 8 min. AID 1379. hit rate 0.28% among 200,000. Q27757; further: nearly all actives have a fitted effect of over 60% in size
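Compound is pinned into ATP-containing buffer (10 uM ATP, imidazole pH 7.2, 7 mM MgCl2). Kinase-Glo luciferase reagent is then added. Light output is recorded following an 8-min room-temperature incubation.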
VP16 counter = Gal4-VP16 reporter inhibition counter-screen; Drosophila S2 Gal4-VP16 UAS-luciferase, luminescence, 20 h; Potency, µM (highest dose often 53.6 µM), actives largely listed as inhibitors; hit rate 3.5% among 310,000;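 further: Gal4-VP16 expression switched on by copper sulfate through the metallothionein promoter; nearly all actives have a fitted effect of over 50% in size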
RORg inh = ROR gamma (mouse) transcription inhibition | AID 2551 | hit rate 5.4% among 310,000 | Drosophila S2 Gal4-RORgamma UAS-luciferase reporter, 20 h | Potency, µM (top dose mostly 53.6 µM), actives largely listed as inhibitors | P51450; further: nearly all actives have a fitted effect of over 60% in size
Target sequence (P51450 whole entry, looked up, the tested form may be a part): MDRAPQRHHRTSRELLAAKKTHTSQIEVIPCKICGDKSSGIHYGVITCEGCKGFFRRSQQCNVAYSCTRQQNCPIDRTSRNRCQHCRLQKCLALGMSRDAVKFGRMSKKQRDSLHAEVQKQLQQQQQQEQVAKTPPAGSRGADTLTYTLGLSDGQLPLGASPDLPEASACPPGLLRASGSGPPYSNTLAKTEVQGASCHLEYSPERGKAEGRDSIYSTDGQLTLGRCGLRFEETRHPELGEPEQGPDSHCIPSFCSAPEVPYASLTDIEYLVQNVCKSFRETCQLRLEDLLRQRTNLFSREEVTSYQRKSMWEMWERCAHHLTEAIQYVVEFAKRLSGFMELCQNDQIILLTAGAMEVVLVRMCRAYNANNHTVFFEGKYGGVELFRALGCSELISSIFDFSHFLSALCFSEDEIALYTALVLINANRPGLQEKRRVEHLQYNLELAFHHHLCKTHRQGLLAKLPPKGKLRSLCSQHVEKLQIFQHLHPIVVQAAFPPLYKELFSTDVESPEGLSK
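Drosophila Schneider cells stably carrying a metallothionein-driven Gal4 DBD–ROR gamma fusion and a UAS-Photinus luciferase reporter were exposed to compound for 1 hr, then induced with copper sulfate (700 uM final) for 20 hr at ambient temperature before luminescence reading.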
Numbers stand for hits; - = inactive; ? = inconclusive; . = not tested or not shown; [ ] = remark or other dose. Rows were chosen to be rich in hits. Some 6.2% of all compounds tested hit in one or more screens of this group. The call rests on the fitted dose curve; in most records, active means well fitted curve in the direction sought with a large enough effect; inconclusive means small, poorly fitted or top-dose-only effect, or another doubt; inactive means no such curve, though single readings can be large; an effect the other way counts as inactive or inconclusive.

SMILES	KinaseGlo FLuc	VP16 counter	RORg inh
CC1=NC(=O)C(N=Nc2ccccc2)N1c1ccccc1 (stereo unspecified)	-	?	-
O=C(NC(=S)NC(c1ccccc1)c1ccncc1)c1ccccc1 (stereo unspecified)	-	?	11µM
COc1ccc(CC(=O)NC(=S)Nc2ccc(S(N)(=O)=O)cc2)cc1	-	?	-
COc1ccc(NC(=S)Nc2ccc(Oc3ccccc3)cc2)cc1	-	-	-
CC(C)CC(=O)Nc1ccccc1N1CCCC1	-	-	-
Cc1cc(C(=O)N/N=C/c2ccc[nH]2)no1	-	11.2µM	10µM
COC(=O)c1ccc(COc2ccccc2/C=N/NC(=O)c2cccnc2)cc1	-	-	-
COc1ccc(CCNC(=O)CN(c2ccc(OC)c(OC)c2)S(=O)(=O)c2ccc(C)cc2)cc1	.	-	-
Cc1cc(C)n(CCc2nc(-c3cc4ccccc4o3)cs2)n1	-	-	?
COc1ccc(/C=C/C(=O)c2cccc(-n3cnnn3)c2)cc1O	.	-	-
O=C(NC(=S)NC(CO)c1ccccc1)c1ccc(F)cc1 (stereo unspecified)	.	-	?
Cc1cc(C(F)F)n2nc(C(=O)Nc3ccc(F)cc3F)nc2n1	-	-	-
Cc1ccc(S(=O)(=O)N(C)/N=C/C=C/c2ccccc2)cc1	.	-	?
CC(/C=C/c1ccccc1)=N\Nc1ccccc1[N+](=O)[O-]	-	-	-
O=C(O)C1CCN(C(=O)CCN2C(=O)S/C(=C\c3ccccc3)C2=O)CC1	.	-	-
NNC(=O)c1ccc(Cn2cc(Br)cn2)cc1	-	-	-
Cc1cccc(/C=N/NC(=O)c2c(-c3ccccc3)noc2C)c1O	.	6.3µM	4µM
COc1cc2c(cc1OC)CN(C(=S)Nc1cccc(Cl)c1C)CC2	.	-	?
Cc1ccc(NC(=O)CC2S/C(=N/N=C/c3ccco3)NC2=O)cc1Cl (stereo unspecified)	-	-[10 µM]	?
COCCn1c(=S)[nH]c2ccccc21	-	-	?
Cc1cc([N+](=O)[O-])nn1CC(=O)NNC(=S)Nc1ccc(Cl)cc1	-	?	15.8µM
O=C(Nc1ccc2c(c1)CCC2)c1ccc(F)c(S(=O)(=O)N2CCOCC2)c1	-	-	?
Cc1ccc([N+](=O)[O-])cc1N(CC(=O)Nc1ccc(S(=O)(=O)Nc2cccc(C(F)(F)F)c2)cc1)S(C)(=O)=O	-	?	-
N#Cc1ccsc1NC(=O)CCN1CCN(C(c2ccccc2)c2ccccc2)CC1	.	-	-
Cc1cc(C(=O)N/N=C/c2ccc[nH]2)n[nH]1	.	-	2.82µM
SMILES	KinaseGlo FLuc	VP16 counter	RORg inh
CC(C)c1nnc(NC(=O)C2CCCN2C(=O)Nc2ccccc2[N+](=O)[O-])s1 (stereo unspecified)	-	-	-
COc1ccc(CNC(=O)Cn2cccc2C(=O)c2ccccc2)cc1	.	-	-
Cc1ccc(-n2c(N)c(-c3nc4ccccc4n3C)sc2=S)cc1	-	?	5µM
CCC1CCCCN1C(=O)NC(=O)c1ccccc1 (stereo unspecified)	.	-	-
O=C(Nc1ccc(Cl)cc1)N1CCOC12CCCCC2	-	-	-
COc1ccccc1NC(=S)NCc1ccc2c(c1)cc(C)n2C	-	?	5.62µM
COc1ccc(-c2nnc(NC(=O)c3cc(Cl)ccc3Cl)o2)cc1	-	1.4µM	1.1µM
COc1cccc(C(=O)Nc2nc3ccccc3[nH]2)c1	13µM	10µM	4µM
COc1cc(/C=N/NC(=O)C2C3CCCCC32C)cc(Br)c1O (stereo unspecified)	-	5µM	7.1µM
Cc1cc(C(=O)COC(=O)c2ccc[nH]c2=O)c(C)n1-c1ccc(F)cc1	-	7.08µM	10µM
CC(C)(C)C(=O)Cn1ncc(N2CCCC2)c(Br)c1=O	-	-	-
COc1ccc(C)cc1NC(=O)c1cc(S(=O)(=O)N2CCOCC2)cn1C	.	-	-
CC(C)C(=O)NC(=S)NCC(=O)c1ccccc1	-	?	11µM
COc1cccc(C(=O)O/N=C(\N)c2ccc(C)cc2)c1	.	-	-
C[C@H](NC(=O)[C@@H]1C[C@H]1[C@@H](NC(=O)OCc1ccccc1)c1ccccc1)c1ccccc1	-	-	-
COc1ccccc1C(=O)Nc1nc2ccccc2[nH]1	.	0.501µM	0.251µM
CCN(CC)CCCn1c(-c2ccccc2)nc2c(NCc3ccccc3)nc(C)nc21	-	-	-
Cc1oc(-c2ccc(-c3ccccc3)cc2)nc1CN(C)C1CCOC1 (stereo unspecified)	-	?	14µM
Fc1ccccc1NC(=S)N1CCC(c2ccccc2)C1 (stereo unspecified)	-	-	-
COC(=O)c1ccc(COC(=O)CCC(=O)c2cccs2)cc1	-	-	-
